# Data reported in the supplement of paper PMC8728848.
# The sample as a whole holds a higher share of the strongest signals than the screen did.
# B1: Blon2355mut (Bifidobacterium longum) (protein)
# chain: MVQEPTLEWHVIPEPTNVEPLVGTCSLPLSGTVVEQRGADDAEAVFARQLVDDIKRVCGGRWQVASGEVQREVTLRTSPSLDDWSYVLEVSPDGVVITGSGFEGVRDGVQTLRQIIRQIGLTIPCMVIRDRPAFSTRGYYLDVTRGRVPSMAWLKSWVDRLCFYKYNQFQLYIEHTFQFNGLSEVWRGADPLTSSDILELDSYCAARGIELVPSVSTFGHHYTALRTRQLRDLGEFPEDADRPFSLIERMTHHTLNITDERSYEFSTSLIDELMPLFRSRKFNICANETFDLGKGRSKQESAKRGVGAMYADFVERLCRHVDDRGHDVMVWADVALEHPEIIDTLPKNITWLNWQYEPNVDDGTTAALADAGATQMVCPAVWCWNALIPRIDDAWNNITRMARHGRAHDVSGMLVTDWGDFGHVNDPRMSVPGMIFGAQQSWNPDAELSEVDMLSRISTIEYGDHTGSVVGALRGASAKGGFSWSDLVTYLELDDGRGGCNTEIVRVMGCLEAYRNDLPQSGQARLADARVSMLRTLRDSILAGRELNGKLDDAAKDITQLLRVAGDPSSAAVWSLAIDGQRLLNRVGLALLAAHGVVRQDEAGIDAAKLADELECWTEQYSRLWHEVSRQSELARIQHVVWRAADVLRSI
# B2: Flo11 (Saccharomyces cerevisiae), P08640 (protein)
# chain: MQRPFLLAYLVLSLLFNSALGFPTALVPRGSSEGTSCNSIVNGCPNLDFNWHMDQQNIMQYTLDVTSVSWVQDNTYQITIHVKGKENIDLKYLWSLKIIGVTGPKGTVQLYGYNENTYLIDNPTDFTATFEVYATQDVNSCQVWMPNFQIQFEYLQGSAAQYASSWQWGTTSFDLSTGCNNYDNQGHSQTDFPGFYWNIDCDNNCGGTKSSTTTSSTSESSTTTSSTSESSTTTSSTSESSTTTSSTSESSTSSSTTAPATPTTTSCTKEKPTPPTTTSCTKEKPTPPHHDTTPCTKKKTTTSKTCTKKTTTPVPTPSSSTTESSSAPVPTPSSSTTESSSAPVTSSTTESSSAPVPTPSSSTTESSSAPVTSSTTESSSAPVTSSTTESSSAPVPTPSSSTTESSSAPVTSSTTESSSAPVTSSTTESSSAPVTSSTTESSSAPVTSSTTESSSAPVPTPSSSTTESSSAPVTSSTTESSSAPVPTPSSSTTESSSAPVTSSTTESSSAPVPTPSSSTTESSSAPAPTPSSSTTESSSAPVTSSTTESSSAPVPTPSSSTTESSSTPVTSSTTESSSAPVPTPSSSTTESSSAPVPTPSSSTTESSSAPAPTPSSSTTESSSAPVTSSTTESSSAPVPTPSSSTTESSSAPVPTPSSSTTESSSAPVPTPSSSTTESSSAPVTSSTTESSSAPVTSSTTESSSAPVPTPSSSTTESSSAPVPTPSSSTTESSSAPVPTPSSSTTESSSAPVTSSTTESSSAPVPTPSSSTTESSSAPVPTPSSSTTESSSAPVPTPSSSTTESSVAPVPTPSSSSNITSSAPSSTPFSSSTESSSVPVPTPSSSTTESSSAPVSSSTTESSVAPVPTPSSSSNITSSAPSSIPFSSTTESFSTGTTVTPSSSKYPGSQTETSVSSTTETTIVPTKTTTSVTTPSTTTITTTVCSTGTNSAGETTSGCSPKTVTTTVPTTTTTSVTTSSTTTITTTVCSTGTNSAGETTSGCSPKTITTTVPCSTSPSETASESTTTSPTTPVTTVVSTTVVTTEYSTSTKPGGEITTTFVTKNIPTTYLTTIAPTPSVTTVTNFTPTTITTTVCSTGTNSAGETTSGCSPKTVTTTVPCSTGTGEYTTEATTLVTTAVTTTVVTTESSTGTNSAGKTTTGYTTKSVPTTYVTTLAPSAPVTPATNAVPTTITTTECSAATNAAGETTSVCSAKTIVSSASAGENTAPSATTPVTTAIPTTVITTESSVGTNSAGETTTGYTTKSIPTTYITTLIPGSNGAKNYETVATATNPISIKTTSQLATTASASSVAPVVTSPSLTGPLQSASGSAVATYSVPSISSTYQGAANIKVLGNFMWLLLALPVVF
# Key:
# Assay in all cases: glycan array binding signal (z-score within array); higher = stronger binding
# Conditions in all cases: glycan notation: IUPAC condensed, linker removed
# [1] = target: GlcNAc(b1-2)Man(a1-3)[GlcNAc(b1-2)Man(a1-6)]Man(b1-4)GlcNAc(b1-4)GlcNAc
# In short: (§1)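 The binding signal is a Z-score computed within each array and averaged over linkers. Arrays of the same protein sequence at different concentrations or buffers were also averaged together. Data originate from 3228 arrays in the Consortium for Functional Glycomics database, kept only where the protein sequence was available.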
# [2] = target: GlcNAc(b1-3)Gal(b1-4)GlcNAc(b1-3)Gal(b1-4)GlcNAc(b1-3)Gal(b1-4)GlcNAc(b1-3)Gal(b1-4)GlcNAc(b1-2)Man(a1-3)[GlcNAc(b1-3)Gal(b1-4)GlcNAc(b1-3)Gal(b1-4)GlcNAc(b1-3)Gal(b1-4)GlcNAc(b1-3)Gal(b1-4)GlcNAc(b1-2)Man(a1-6)]Man(b1-4)GlcNAc(b1-4)[Fuc(a1-6)]GlcNAc
# In short: as §1
# [3] = target: GlcNAc(b1-3)Gal(b1-4)GlcNAc(b1-3)[GlcNAc(b1-3)Gal(b1-4)GlcNAc(b1-3)]GalNAc
# In short: as §1
# [4] = target: GlcNAc(b1-3)[GlcNAc(b1-6)]GalNAc
# In short: as §1
# [5] = target: Neu5Ac(a2-3)Gal(b1-3)[Fuc(a1-4)]GlcNAc(b1-3)Gal(b1-3)[Fuc(a1-4)]GlcNAc
# In short: as §1
# [6] = target: Neu5Ac(a2-3)Gal(b1-3)[Neu5Ac(a2-6)]GlcNAc(b1-3)[Fuc(a1-3)[Gal(b1-4)]GlcNAc(b1-6)]Gal(b1-4)Glc
# In short: as §1
# Neu5Ac(a2-3)Gal(b1-4)Glc = target: Neu5Ac(a2-3)Gal(b1-4)Glc
# In short: as §1
# [7] = target: Neu5Ac(a2-3)Gal(b1-4)[Fuc(a1-3)]GlcNAc(b1-2)Man
# In short: as §1
# [8] = target: Neu5Ac(a2-3)Gal(b1-4)[Fuc(a1-3)]GlcNAc(b1-6)[Neu5Ac(a2-3)Gal(b1-3)]GalNAc
# In short: as §1
# [9] = target: Neu5Ac(a2-6)Gal(b1-4)GlcNAc(b1-2)Man(a1-3)[Gal(b1-4)GlcNAc(b1-2)Man(a1-6)]Man(b1-4)GlcNAc(b1-4)GlcNAc
# In short: as §1
# [10] = target: Neu5Ac(a2-6)GalNAc(b1-4)GlcNAc6S
# In short: as §1
# [11] = target: Neu5Ac9Ac(a2-6)Gal(b1-4)GlcNAc
# In short: as §1
# [12] = target: Fuc(a1-2)Gal(b1-3)GalNAc(b1-3)Gal
# In short: as §1
# [13] = target: Fuc(a1-2)Gal(b1-3)GlcNAc(b1-2)Man(a1-3)[Fuc(a1-2)Gal(b1-3)GlcNAc(b1-2)Man(a1-6)]Man(b1-4)GlcNAc(b1-4)[Fuc(a1-6)]GlcNAc
# In short: as §1
# [14] = target: Fuc(a1-2)Gal(b1-4)GlcNAc(b1-3)GalNAc
# In short: as §1
# [15] = target: Fuc(a1-2)Gal(b1-4)[Fuc(a1-3)]GlcNAc(b1-3)GalNAc
# In short: as §1
# [16] = target: Fuc(a1-2)[Gal(a1-3)]Gal(b1-3)GlcNAc
# In short: as §1
# [17] = target: Fuc(a1-2)[Gal(a1-3)]Gal(b1-3)GlcNAc(b1-2)Man(a1-3)[Fuc(a1-2)[Gal(a1-3)]Gal(b1-3)GlcNAc(b1-2)Man(a1-6)]Man(b1-4)GlcNAc(b1-4)GlcNAc
# In short: as §1
# [18] = target: Fuc(a1-2)[Gal(a1-3)]Gal(b1-4)[Fuc(a1-3)]Glc
# In short: as §1
# [19] = target: Fuc(a1-2)[GalNAc(a1-3)]Gal(b1-4)GlcNAc
# In short: as §1
# Fuc(a1-4)GlcNAc = target: Fuc(a1-4)GlcNAc
# In short: as §1
# [20] = target: Gal(a1-3)Gal(b1-3)GlcNAc(b1-2)Man(a1-3)[Gal(a1-3)Gal(b1-3)GlcNAc(b1-2)Man(a1-6)]Man(b1-4)GlcNAc(b1-4)GlcNAc
# In short: as §1
# [21] = target: Gal(a1-3)Gal(b1-3)[Fuc(a1-4)]GlcNAc(b1-2)Man(a1-3)[Gal(a1-3)Gal(b1-3)[Fuc(a1-4)]GlcNAc(b1-2)Man(a1-6)]Man(b1-4)GlcNAc(b1-4)GlcNAc
# In short: as §1
# Gal(a1-4)GlcNAc = target: Gal(a1-4)GlcNAc
# In short: as §1
# Gal(a1-6)Glc = target: Gal(a1-6)Glc
# In short: as §1
# Gal(b1-3)Gal(b1-4)GlcNAc = target: Gal(b1-3)Gal(b1-4)GlcNAc
# In short: as §1
# [22] = target: Gal(b1-3)[Fuc(a1-4)]GlcNAc(b1-2)Man(a1-3)[Gal(b1-3)[Fuc(a1-4)]GlcNAc(b1-2)Man(a1-6)]Man(b1-4)GlcNAc(b1-4)GlcNAc
# In short: as §1
# [23] = target: Gal(b1-3)[Fuc(a1-4)]GlcNAc(b1-3)Gal(b1-3)[Fuc(a1-4)]GlcNAc
# In short: as §1
# [24] = target: Gal(b1-3)[GlcNAc(b1-6)]GalNAc
# In short: as §1
# [25] = target: Gal(b1-4)GlcNAc(b1-3)Gal(b1-4)[Fuc(a1-3)GlcNAc(b1-6)]Gal(b1-4)Glc
# In short: as §1
# Gal3S(b1-4)Glc = target: Gal3S(b1-4)Glc
# In short: as §1
# Gal6S(b1-4)GlcNAc6S = target: Gal6S(b1-4)GlcNAc6S
# In short: as §1
# GalNAc(b1-3)GalNAc = target: GalNAc(b1-3)GalNAc
# In short: as §1
# [26] = target: GalNAc(b1-4)GlcNAc(b1-2)Man(a1-3)[GalNAc(b1-4)GlcNAc(b1-2)Man(a1-6)]Man(b1-4)GlcNAc(b1-4)GlcNAc
# In short: as §1
# [27] = target: GlcNAc(a1-4)Gal(b1-4)GlcNAc(b1-3)Gal(b1-4)GlcNAc
# In short: as §1
# [28] = target: GlcNAc(a1-4)Gal(b1-4)GlcNAc(b1-3)Gal(b1-4)[Fuc(a1-3)]GlcNAc(b1-3)Gal(b1-4)[Fuc(a1-3)]GlcNAc
# In short: as §1
# [29] = target: GlcNAc(b1-2)Man(a1-3)[GlcNAc(b1-2)Man(a1-6)]Man(b1-4)GlcNAc(b1-4)[Fuc(a1-6)]GlcNAc
# In short: as §1
# [30] = target: GlcNAc(b1-2)[GlcNAc(b1-4)]Man(a1-3)[GlcNAc(b1-4)][GlcNAc(b1-2)[GlcNAc(b1-6)]Man(a1-6)]Man(b1-4)GlcNAc(b1-4)GlcNAc
# In short: as §1
# GlcNAc(b1-4)GlcNAc = target: GlcNAc(b1-4)GlcNAc
# In short: as §1
# [31] = target: Man(a1-2)Man(a1-2)Man(a1-3)Man
# In short: as §1
# [32] = target: Man(a1-2)Man(a1-3)[Man(a1-2)Man(a1-6)]Man
# In short: as §1
# [33] = target: Man(a1-2)Man(a1-6)[Man(a1-3)]Man(a1-6)[Man(a1-2)Man(a1-2)Man(a1-3)]Man(b1-4)GlcNAc(b1-4)GlcNAc
# In short: as §1
binder,measurement,setting,value
B1,glycan array binding signal (z-score),[1],-0.111
same,glycan array binding signal (z-score),[2],1.1
same,glycan array binding signal (z-score),[3],3.84
same,glycan array binding signal (z-score),[4],-0.847
same,glycan array binding signal (z-score),[5],-0.494
same,glycan array binding signal (z-score),[6],4.03
same,glycan array binding signal (z-score),Neu5Ac(a2-3)Gal(b1-4)Glc,3.29
same,glycan array binding signal (z-score),[7],1.4
same,glycan array binding signal (z-score),[8],1.6
same,glycan array binding signal (z-score),[9],-0.73
same,glycan array binding signal (z-score),[10],-0.126
same,glycan array binding signal (z-score),[11],3.4
B2,glycan array binding signal (z-score),[12],4.03
same,glycan array binding signal (z-score),[13],0.319
same,glycan array binding signal (z-score),[14],1.35
same,glycan array binding signal (z-score),[15],5.39
same,glycan array binding signal (z-score),[16],-0.315
same,glycan array binding signal (z-score),[17],-0.389
same,glycan array binding signal (z-score),[18],-0.826
same,glycan array binding signal (z-score),[19],-0.692
same,glycan array binding signal (z-score),Fuc(a1-4)GlcNAc,0.442
same,glycan array binding signal (z-score),[20],0.723
same,glycan array binding signal (z-score),[21],0.122
same,glycan array binding signal (z-score),Gal(a1-4)GlcNAc,-0.72
same,glycan array binding signal (z-score),Gal(a1-6)Glc,-0.453
same,glycan array binding signal (z-score),Gal(b1-3)Gal(b1-4)GlcNAc,0.164
same,glycan array binding signal (z-score),[22],-0.241
same,glycan array binding signal (z-score),[23],-0.512
same,glycan array binding signal (z-score),[24],-1.34
same,glycan array binding signal (z-score),[25],-1.05
same,glycan array binding signal (z-score),Gal3S(b1-4)Glc,0.09
same,glycan array binding signal (z-score),Gal6S(b1-4)GlcNAc6S,0.193
same,glycan array binding signal (z-score),GalNAc(b1-3)GalNAc,-0.184
same,glycan array binding signal (z-score),[26],0.79
same,glycan array binding signal (z-score),[27],6.8
same,glycan array binding signal (z-score),[28],3.01
same,glycan array binding signal (z-score),[29],3.49
same,glycan array binding signal (z-score),[30],0.283
same,glycan array binding signal (z-score),GlcNAc(b1-4)GlcNAc,-0.781
same,glycan array binding signal (z-score),[31],7.09
same,glycan array binding signal (z-score),[32],-0.669
same,glycan array binding signal (z-score),[33],-1.08
